# Laboratory results taken from PubChem BioAssay AID720711 (National Center for Advancing Translational Sciences (NCATS), 2013).
# Among all 360,000 compounds or so, about 290 (0.081%) were called active. Shown is part of a subset that was picked to be rich in actives. Values without a mark were called inactive. Calls follow the shape of the dose curve; as a rule, active = well fitted activation curve with a large enough effect; inconclusive = small, poorly fitted or top-dose-only effect; inactive = no such curve, though single readings can be large or run the other way.
# Biological target: Rap guanine nucleotide exchange factor 4 (Homo sapiens) (UniProt Q8WZA2)
# Experiment: qHTS for Agonist of cAMP-regulated guanine nucleotide exchange factor 4 (EPAC2): primary screen; also: nearly all actives have a fitted effect of over 50% in size
# Details: biochemical qHTS; Potency: EPAC2 activation; series mostly up to 154 µM; activation: at the top concentration
# Text: In multi-cellular eukaryotic organisms, the effects of cAMP are transduced by two ubiquitously-expressed intracellular cAMP receptors, the classic protein kinase A/cAMP-dependent protein kinase (PKA/cAPK) and the more recently discovered exchange protein directly activated by cAMP/cAMP-regulated guanine nucleotide exchange factor (EPAC/cAMP-GEF). Both PKA and EPAC are ubiquitously expressed in all tissues, and an increase in intracellular cAMP levels will lead to the activation of both PKA and EPAC. Therefore, careful dissections of the individual role and relative contribution of EPAC and PKA within the overall cAMP signaling in various model systems are critical for further elucidating the mechanism of cAMP signaling. To date no EPAC-specific antagonists and agonist, as well as isoform-specific agonists have been reported, and developing EPAC-specific pharmacological probes to determine the physiological functions that EPAC play in the overall cAMP-mediated signaling remains a major challenge within the research field. Furthermore, identified regulators of EPAC may lead to new mechanism-based therapeutic strategies specifically targeting the EPAC / cAMP-signaling components as EPAC has been implicated to play important roles in major human pathological conditions such as diabetes, heart disease, and cancer.
# This qHTS will be used to screen the Molecular Libraries Small Molecule Repository (MLSMR) as a concentration-titration series using the NCGC unique quantitative screening (qHTS) platform to find activators for EPAC2. In addition, this assay will also be used as a counterscreen for the EPAC1 qHTS. This fluorescent based assay is developed and validated for EPAC2 that measures exchange using EPAC effector Rap1 complex with BODIPY-GDP, a GDP analog with a tethered fluorophores. Activators are identified by monitoring the change in fluorescence signal as the exchanged free BODIPY-GDP has a reduced fluorescence compared to Rap1-bound BODIPY-GDP. […] in signal (activation) is the desired outcome for the EPAC2 agonist while no activity in this assay is desired for the EPAC1 agonist counterscreen.
# [1] de Rooij, J., Zwartkruis, F. J., Verheijen, M. H., Cool, R. H., Nijman, S. M., Wittinghofer, A., and Bos, J.L. (1998) Nature 396, 474-477
# [2] Kawasaki, H., Springett, G. M., Mochizuki, N., Toki, S., Nakaya, M., Matsuda, M., Housman, D. E., and Graybiel, A. M. (1998) Science 282, 2275-2279
# NIH Chemical Genomics Center [NCGC]
# NIH Molecular Libraries Probe Centers Network [MLPCN]
# Assay Submitter (PI): Xiaodong Cheng, The University of Texas, Medical Branch
# Briefly, three uL of reagents (100 nM EPAC2, 250 nM RAP1B-BODIPY-GDP, 50 uM GDP) were dispensed into a 1536-well Greiner black solid-bottom medium binding assay plate. Controls and test compounds (23 nL) were transferred to the plate via a Kalypsys pin tool equipped with a 1536-pin array. The plates were centrifuged at 1,000 rpm for 15 seconds followed by 5 minute incubation at room temperature. The assay plates were read at 5 minute intervals for 30 minutes in the ViewLux plate reader using 480nm excitation and 540nm emission filters. The results were normalized to the agonist positive control of 6.5 mM cAMP.
# Potency is read from the fitted curve at half-maximal effect.
# Sequence of Rap guanine nucleotide exchange factor 4 (Homo sapiens) (Q8WZA2 whole entry, looked up): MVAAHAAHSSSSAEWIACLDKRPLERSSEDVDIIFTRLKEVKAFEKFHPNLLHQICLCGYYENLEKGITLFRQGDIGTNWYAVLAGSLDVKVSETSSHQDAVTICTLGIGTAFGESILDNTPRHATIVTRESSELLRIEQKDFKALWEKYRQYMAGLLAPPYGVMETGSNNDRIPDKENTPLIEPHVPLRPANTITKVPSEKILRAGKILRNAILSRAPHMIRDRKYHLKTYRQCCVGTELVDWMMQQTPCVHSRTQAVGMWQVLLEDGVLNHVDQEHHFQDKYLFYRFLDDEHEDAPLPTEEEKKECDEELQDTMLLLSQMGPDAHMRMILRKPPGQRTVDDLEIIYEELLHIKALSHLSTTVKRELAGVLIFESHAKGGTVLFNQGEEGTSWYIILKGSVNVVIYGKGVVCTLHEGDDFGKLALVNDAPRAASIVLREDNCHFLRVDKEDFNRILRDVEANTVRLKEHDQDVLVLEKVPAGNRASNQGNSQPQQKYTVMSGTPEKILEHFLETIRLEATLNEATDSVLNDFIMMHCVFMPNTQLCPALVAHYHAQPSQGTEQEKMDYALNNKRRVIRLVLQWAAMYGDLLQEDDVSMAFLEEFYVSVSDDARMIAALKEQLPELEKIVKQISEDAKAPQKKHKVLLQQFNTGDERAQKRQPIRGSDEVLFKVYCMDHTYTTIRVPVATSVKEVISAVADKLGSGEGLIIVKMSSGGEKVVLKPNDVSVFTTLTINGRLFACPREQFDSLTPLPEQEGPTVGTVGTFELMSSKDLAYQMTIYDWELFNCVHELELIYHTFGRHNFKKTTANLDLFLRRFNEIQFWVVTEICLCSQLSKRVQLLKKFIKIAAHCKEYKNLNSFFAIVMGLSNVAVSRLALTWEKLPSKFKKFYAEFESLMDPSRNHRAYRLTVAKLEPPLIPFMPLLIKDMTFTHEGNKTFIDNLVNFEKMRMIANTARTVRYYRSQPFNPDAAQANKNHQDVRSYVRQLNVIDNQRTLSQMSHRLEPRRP
SMILES,activation,Potency
Cn1c(=O)c2c(nc(N3CCCCCC3)n2CC(O)COc2ccc(Cl)cc2)n(C)c1=O (stereo not given),-12.2%,–
CSCc1cc(N(C)C)nc(SCc2ccc(Cl)cc2Cl)n1,12.8%,–
COc1cc(C(=O)NCC(=O)NCCSc2ccc(Br)cc2)cc(OC)c1OC,1.02%,–
O=C1[C@H]2[C@@H](c3ccc(C(F)(F)F)cc3)N[C@]3(CCCN(Cc4ccc(Cl)cc4)C3=O)[C@H]2C(=O)N1Cc1ccccc1,-2.98%,–
CCN(Cc1ccccc1)S(=O)(=O)c1cc(C(=O)O)ccc1OC,4.83%,–
CC(=O)Oc1ccc(-c2cccc(C(=O)N3CCCCC3)c2)cc1,4.17%,–
COC(C(=O)NCc1ccccc1C)c1ccccc1 (stereo not given),-2.29%,–
CCCCCC(=O)N1CCN(S(=O)(=O)c2ccc3c(c2)OCCCO3)CC1,3.1%,–
CC(C)N1C(=S)SC(C)(C)C1n1oc(=O)n(-c2ccc(Cl)c(Cl)c2)c1=O (stereo not given),16.2%,–
Cc1ccc(C(CNC(=O)Nc2ccccc2)N2CCN(C)CC2)cc1 (stereo not given),6.7%,–
CCN=C1S/C(=C\c2cc(Br)ccc2OCC(=O)OCC)C(=O)N1CC,-3.99%,–
COC(=O)c1ccc([C@@H](O)[C@H](C)C(=O)CC(=O)OC(C)(C)C)cc1,7.76%,–
COc1ccc(NC(=O)N(C)C[C@H]2Oc3ncc(C#C[C@@H](C)O)cc3C(=O)N([C@H](C)CO)C[C@H]2C)cc1,6.02%,–
Cc1oc(C)c(C(=O)NCCCC(=O)O)c1C(=O)NCCCC(=O)O,3.93%,–
CC(C)(C)NC(=O)Cn1c(SCC(=O)Nc2nccs2)nc2ccccc21,2.92%,–
O=C1C=C(c2ccnc3cc(Cl)ccc23)C[C@@H](c2ccc3c(c2)OCO3)C1,3.59%,–
CC1(C)CN(CCc2ccccc2)C(=O)[C@H]1CC(=O)Nc1ccc(Br)cc1,2.53%,–
CN(C)NC(=O)c1csnc1-c1c(Cl)cccc1Cl,13.8%,–
COc1ccc(C)c(Cn2c(-c3nonc3N)nc3ccccc32)c1,-7.07%,–
O=C(CNC(=O)c1ccccc1F)OCC(=O)c1c[nH]c2ccccc12,-5.16%,–
CC(C)(C)[C@H]1C=C(C(=O)NCc2ccccc2)O[C@@H](OCc2ccc(CO)cc2)C1,9.55%,–
COc1ccc(NC(=O)CN(C)S(=O)(=O)c2ccccc2)cc1OC,15.6%,–

SMILES,activation,Potency
O=C(Nc1ccc2c(c1)C(=O)OC2)Nc1cccc2ccccc12,11.6%,–
O=C(CCc1ccccc1)Nc1ccnn1C1CCN(Cc2ccc(OCCO)cc2)CC1,4.75%,–
O=C(COC(=O)c1c(Cl)cccc1Cl)Nc1cccc(S(=O)(=O)NC2=NCCCCC2)c1,5.96%,–
O=CN1CCN(C(=O)c2ccc(Br)o2)CC1,-4.45%,–
COc1ccc(N2C(=O)NC(NS(=O)(=O)c3ccc(Cl)cc3)(C(F)(F)F)C2=O)cc1 (stereo not given),10.6%,–
CC(C)C(NC(=O)OCc1ccccc1)C(=O)OCC(=O)N1C(C)CCCC1C (stereo not given),"11.3% [at 15.6 µM, 100% = 6.5 mM cAMP response]",–
Cc1ccc(CNC(=O)c2cccc3c2C(=O)c2ccc(N4CCC(C)CC4)cc2S3(=O)=O)cc1,–,89.1 µM (active)
Cc1ccc(-c2nn(-c3ccccc3)cc2/C=C2\SC(=S)N(CCCCCC(=O)O)C2=O)o1,–,126 µM (active)
CCN(CC(=O)Nc1cccc(S(N)(=O)=O)c1)Cc1nc2ccccc2c(=O)[nH]1,5.9%,–
Cc1cccc(-c2c(NC(=O)c3ccco3)oc3ccc(Cl)cc3c2=O)c1,6.33%,–
CN(CCOc1ccc(Br)cc1)CC(=O)Nc1cccc(S(=O)(=O)NC2=NCCC2)c1,8.89%,–
CC1CCC(CN2CCN=C2N(C)C)CC1 (stereo not given),12.7%,–
CCc1nc2sc3c(Cl)ncnc3c2c2c1CCCC2,10.5%,–
CC12c3ccccc3C(c3ccccc31)C1C(=O)N(Cc3cccnc3)C(=O)C12 (stereo not given),7.76%,–
COc1cc(-c2nnn(CC(=O)NCc3ccccc3)n2)cc(OC)c1OC,-6.33%,–
Cc1sc2ncn(CC(=O)NCCCC(=O)N3CCN(c4ccccc4F)CC3)c(=O)c2c1C,10.3%,–
c1ccc(C[C@H]2CNCCN2CCC23CC4CC(CC(C4)C2)C3)cc1,8.44%,–
Cc1ccc2c(CC(=O)NCc3cccs3)coc2c1,3.95%,–
O=S(=O)(NCc1ccccc1Cl)c1cnc[nH]1,-3.43%,–
CN1C(CC(=O)Nc2ccc(Br)cc2)c2ccccc2CC1(C)C (stereo not given),2.28%,–
O=C(O)C1OC(C(=O)O)C2C1C(F)(F)C2(F)F (stereo not given),7.38%,–
Cc1cc(C)c2oc(C(=O)Nc3ccc(S(=O)(=O)Nc4nccc(C)n4)cc3)cc(=O)c2c1,-3.06%,–

SMILES,activation,Potency
CCOC(=O)c1cnn(Cc2ccccc2Cl)c1N,1.13%,–
CCc1nn(CCCC(=O)NCc2ccc(C)cc2)c(=O)c2cc3occc3n12,2.33%,–
CCc1cccc(OC2OC(CO)C(O)C(O)C2NC(C)=O)c1 (stereo not given),12.7%,–
CCO[C@@H]1OC(C(=O)NC2CC2)=C[C@H](C)[C@H]1CCCO,5.29%,–
Cc1nc2ccc(S(=O)(=O)N(C)CC(=O)NC(C)c3ccccc3)cc2s1 (stereo not given),-5.42%,–
O=C(NCCCN1CCCCC1)C1CCCN(c2ncnc3c2nc2n3CCCCC2)C1 (stereo not given),5.8%,–
O=C(Cn1nnc2ccccc2c1=O)NCc1ccc(Cl)cc1,6.7%,–
Cc1ccc(S(=O)(=O)CCC(=O)OCc2ccccc2)cc1,7.04%,–
NC(=O)c1ccccc1N=Cc1ccc2ccccc2c1,-7.1%,–
CCCN(CC(=O)Nc1ccc(C(N)=O)cc1)CC(=O)Nc1ccccc1C,3.61%,–
CCN(C(=O)C1CCCN(c2nc(-c3ccc(OC)cc3)no2)C1)c1ccc(OC)cc1 (stereo not given),13.2%,–
CCOC(=O)c1ccccc1NC(=O)c1c(N)n(C)c(=O)[nH]c1=O,19.8%,–
CN(CCNC(=O)c1cc2c(-c3ccccc3F)nn(C)c2s1)C1CCCCC1,12%,–
CCN(CC)CCCC(C)n1c2nc(=O)[nH]c(=O)c-2nc2cc(Cl)ccc21 (stereo not given),–,100 µM (active)
CCCCN1C(=O)C(CC(=O)NC(c2ccccc2)c2ccccc2)CC(C(=O)N2CCOCC2)=C1C (stereo not given),5.77%,–
Cn1ccs/c1=N\S(=O)(=O)c1ccc(C(C)(C)C)cc1,-12.9%,–
CC(Oc1ccc(Br)cc1)C(=O)NCC(c1ccco1)N1CCCCC1 (stereo not given),14.4%,–
Cc1nc(N)sc1-c1ccccc1,2.75%,–
CCCOc1ccc(Cc2c(Cl)nc(SC)nc2NC)cc1,14.3%,–
O=C(c1ccccc1)C(Cn1cncn1)C(Sc1ccccc1)c1ccccc1 (stereo not given),-7.26%,–
COc1ccc(CNC(=O)C[C@H]2C[C@H](C(=O)N3CCOCC3)[C@@]3(CCC4CCCC4)c4[nH]c5ccc(Cl)cc5c4CCN3C2=O)cc1OC,-2.39%,–
